Structures are written as SMILES. Active and inactive are the calls of the source.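 The calls were made as follows: active = compounds lowering luciferase light whose fitted half-effect concentration is at most twice the top tested dose; inconclusive = flat curve with 30 to 70% inhibition, or poor fit; inactive = the rest.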

A short description of the test: luciferase signal loss, tTA control fusion, HeLa F-luc tTA cells, dry powder, counter-screen for HIV Env fusion inhibitor project, dose response (AID 687021). To be noted: luciferase luminescence counterscreen; series mostly up to 35 µM. A general note: The purpose of a counterscreen is to sort out artefacts and off-target activity.
As for `C[C@H]1CN([C@@H](C)CO)C(=O)c2ccccc2-c2ccccc2CO[C@H]1CN(C)S(=O)(=O)c1ccccc1C#N`, the call was inactive. Regarding `COc1ccc2c(c1)[nH]c1c(N3CCN(Cc4ccc5c(c4)OCO5)CC3)ncnc12`, the molecule was called inactive. Consider `C[C@@H]1CN([C@H](C)CO)C(=O)c2cccc(NS(=O)(=O)c3ccc(Cl)cc3)c2O[C@@H]1CN(C)Cc1ccc(Cl)c(Cl)c1`, for which the molecule was called inactive. Take `Cn1c(C(=O)N2CCN(c3nc4ccccc4s3)CC2)cc2sccc21`: the molecule was called inactive.

On to `Oc1ccc(CNc2ccccc2F)c2cccnc12`, for which the result was inactive. For the molecule `COc1ccc(S(=O)(=O)NCc2ccncc2)cc1OC`, the molecule was called inactive. For `CCCC#Cc1ccc2c(c1)O[C@@H](CN(C)S(=O)(=O)c1cccc(F)c1)[C@@H](C)CN([C@H](C)CO)S2(=O)=O`, the molecule was classed as inactive.

The values above are taken from PubChem BioAssay AID687021 (Broad Institute, 2013).
